Assay results published in PubChem BioAssay.
Activity calls are given as the source filed them.

What was measured:
[1] = biological target: Albumin (Bos taurus) (UniProt P02769); assay: bovine serum albumin binders on microarray, profiling panel, artefact control for SMM control protein annotation, biochemical, small-molecule microarray, Alexa647 label, 635/667 nm fluorescence (AID 1118); conditions: BSA-A647 binding, fluorescence 635 nm, higher = more signal;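 also: score merges 667 nm emission intensity and signal-to-noise per printed compound spot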
[2] = small-molecule microarray binders of probe aXIP, primary screen, biochemical, NeuroSMM set, 635/667 nm fluorescence (AID 1119); conditions: higher = more signal, called active from +8 up or from −8 down;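 also: probe is the protein aXip251-270 applied at 1 µg/mL to compound-printed slides; binding of probe to printed compounds measured as 667 nm fluorescence plus signal to noise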
[3] = small-molecule binders of probe aNOTCH3, primary screen, biochemical, small-molecule microarray, 635/667 nm fluorescence (AID 1120); conditions: higher = more signal;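 also: probe is a biotin-tagged antibody raised against NOTCH3 rather than NOTCH3 protein; score merges spot fluorescence near 667 nm with spot signal to noise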
[4] = small-molecule binders of probe aNOTCH2, primary screen, biochemical, small-molecule microarray, 635/667 nm fluorescence (AID 1121); conditions: higher = more signal;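 also: score merges feature fluorescence read at 667 nm with its signal to noise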
[5] = biological target: Carbonic anhydrase 2 (Homo sapiens) (UniProt P00918); assay: CAII small-molecule binders, profiling panel, biochemical, small-molecule microarray, Alexa647-labelled CAII (AID 1122); conditions: CAII-A647 binding fluorescence, higher = more signal
[6] = COS7 lysate on small-molecule microarray, probe aHis, 635 nm (AID 1123); conditions: COS7 cell lysate, fluorescence, higher = more signal;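 also: z-score combines 667nm fluorescence intensity with signal-to-noise per printed compound spot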
[7] = compound binding in COS7 lysate, probe aLAP1, primary screen, cell lysate, small-molecule microarray (AID 1124); conditions: probe aLAP1, fluorescence, higher = more signal;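 also: lysate comes from COS7 cells expressing LAP1 and is applied at 0.3 µg/mL; score merges spot fluorescence near 667 nm with signal-to-noise over triplicate slides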
[8] = system: Sam68 (KHDRBS1); assay: Sam68 small-molecule binders, primary screen, biochemical, small-molecule microarray, 635 nm fluorescence (AID 1125); conditions: small-molecule microarray binding, higher = more signal;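 also: score merges 667 nm channel intensity with signal to noise over triplicate slides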
[9] = system: Chordin-like protein 2 (CHRDL2); assay: CHRDL2 small-molecule binders, primary screen, biochemical, small-molecule microarray, 635 nm fluorescence (AID 1126); conditions: small-molecule microarray binding, fluorescence 635 nm; higher = more signal;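 also: printed compound slides probed with Chrdl2 protein at 4 µg/mL for 1 h at 4 C; score merges 667 nm emission intensity with signal to noise over three replicate slides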
[10] = biological target: Concanavalin-A (Canavalia ensiformis) (UniProt P02866); assay: ConA small-molecule binders, primary screen, artefact control for SMM control protein annotation, biochemical, small-molecule microarray, Alexa647 label, 635 nm (AID 1127); conditions: ConA-A647 binding fluorescence, higher = more signal;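 also: z combines 667 nm emission intensity with signal-to-noise across three replicate slides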
Sequence of Concanavalin-A (Canavalia ensiformis) (P02866 whole entry, looked up): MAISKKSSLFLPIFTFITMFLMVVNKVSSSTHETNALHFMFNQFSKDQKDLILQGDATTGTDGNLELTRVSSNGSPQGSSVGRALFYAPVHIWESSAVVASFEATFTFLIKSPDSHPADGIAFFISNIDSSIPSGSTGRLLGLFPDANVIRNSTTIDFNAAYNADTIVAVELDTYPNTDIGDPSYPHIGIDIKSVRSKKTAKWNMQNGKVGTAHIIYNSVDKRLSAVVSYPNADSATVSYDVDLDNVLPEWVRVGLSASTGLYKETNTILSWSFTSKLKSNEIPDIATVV

Sequence of Albumin (Bos taurus) (P02769 whole entry, looked up): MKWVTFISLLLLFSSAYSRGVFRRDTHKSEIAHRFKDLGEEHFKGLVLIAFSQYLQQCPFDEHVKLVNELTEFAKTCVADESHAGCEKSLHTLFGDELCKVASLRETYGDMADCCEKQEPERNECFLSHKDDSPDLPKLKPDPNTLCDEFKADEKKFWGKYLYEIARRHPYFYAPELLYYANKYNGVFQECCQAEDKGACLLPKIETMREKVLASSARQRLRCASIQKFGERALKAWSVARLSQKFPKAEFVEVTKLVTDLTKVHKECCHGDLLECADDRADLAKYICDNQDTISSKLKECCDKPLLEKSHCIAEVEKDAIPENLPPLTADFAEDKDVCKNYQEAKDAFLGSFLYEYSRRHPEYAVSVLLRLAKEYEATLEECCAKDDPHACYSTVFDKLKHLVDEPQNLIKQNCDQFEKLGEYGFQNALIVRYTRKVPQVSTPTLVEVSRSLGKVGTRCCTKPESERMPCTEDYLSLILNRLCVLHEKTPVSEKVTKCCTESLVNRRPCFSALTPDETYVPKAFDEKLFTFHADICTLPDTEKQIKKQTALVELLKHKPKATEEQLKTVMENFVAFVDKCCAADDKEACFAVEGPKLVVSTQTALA

Structure (SMILES)	composite z-score [1]	composite Z-score [2]	composite z-score [3]	composite z-score [4]	composite z-score [5]	composite z-score [6]	composite z-score [7]	composite z-score [8]	composite z-score [9]	composite z-score [10]
O=C1C[C@]2(c3ccc([N+](=O)[O-])cc3)C(=O)N(C3CC3)c3cc(CO)ccc3[C@H]2N1CC12CC3CC(CC(C3)C1)C2	0.393	-0.571 (inactive)	-0.213	-0.0357	0.76	0.422	0.401	-0.183	-0.201	0.176
CC#CCO[Si](C#Cc1ccccc1)(C(C)C)C(C)C	-1.33	-0.197 (inactive)	-0.365	-0.156	-0.624	-0.445	-0.353	-1.18	-0.913	-1.46
CCCCC=C[C@@H](NC(=O)OCc1ccccc1Cl)c1ccccc1	0.997	-0.418 (inactive)	1.74	0.825	0.526	2.65	0.0357	1.3	-0.747	1.13
CCOC(=O)C[C@H]1[C@H](OC(=O)Cc2ccc3c(c2)OCO3)[C@@H](NC(=O)c2ccc3ccccc3n2)c2cc(OCCCO)ccc2N1C(=O)c1ccc2ccccc2n1	0.208	-0.0069 (inactive)	-0.0646	-0.135	0.371	0.986	0.171	0.796	0.0741	1.07
C=CCC(OC(C)=O)[C@@H]1[C@@H](N(Cc2cccc3ccccc23)C(=O)Cc2ccc(F)cc2)c2cc(OCCCO)ccc2N1C(=O)c1ccc2ccccc2c1 (stereo not given in full)	-0.0241	-0.748 (inactive)	-0.0111	-0.104	-0.0968	0.0036	-0.353	-0.0562	0.235	-0.15
COC(=O)[C@@H]1N=C(c2ccc(OCCCO)cc2)O[C@@H]1C	-0.867	-0.385 (inactive)	0.0893	-0.082	-0.153	-0.223	0.905	0.973	-0.155	0.0255
COc1ccc([Si](C)(C)[C@@H]2[C@@H](CCO)O[C@]3(C(=O)N(Cc4ccccc4)c4ccc(N5C(=O)c6cccc7cccc5c67)cc43)[C@H]2C)cc1	0.511	0.708 (inactive)	-0.146	-0.155	-0.0746	1.25	-0.3	-0.239	-0.215	1.01
COC(=O)[C@]1(CCS(=O)(=O)c2ccccc2)N=C(c2ccc(OCCCO)cc2)O[C@@H]1c1ccccc1N=[N+]=[N-]	-0.325	0.0652 (inactive)	0.359	0.142	0.78	2.93	0.612	1.29	0.412	1.19
CCOC(=O)[C@@H]1CCCCN1C(=O)C(=O)OC	0.145	-0.587 (inactive)	-0.0431	-0.274	-0.177	0.226	0.193	0.322	-0.0507	0.131
CCOC(=O)C[C@H]1[C@H](OC(=O)c2ccc(C(=O)c3ccccc3)cc2)[C@@H](NC(=O)C2CCCCC2)c2cc(OCCCO)ccc2N1C(=O)c1ccc2ccccc2n1	0.534	-0.482 (inactive)	-0.0647	-0.102	0.0738	1.05	-0.0375	1.31	0.24	0.955
CC(C)(C)OC(=O)COc1cccc(C(=O)CCN2CCOCC2)c1	0.217	0.784 (inactive)	-0.0119	-0.074	-0.382	0.258	-0.281	0.656	0.309	-0.244
CC(C)N1CC=CC23O[C@@H]4C=CCCOC(=O)C4[C@H]2C(=O)N(CCCO)[C@@H]3C1=O (stereo not given in full)	-0.682	-0.472 (inactive)	-0.112	-0.0995	0.734	-0.192	0.303	0.334	-0.347	-0.0639
COC(=O)C(CC#Cc1ccc2c(c1)[C@]1(C(=O)N2)[C@H](c2ccc(O)cc2)N2[C@H](c3ccccc3)[C@H](c3ccccc3)OC(=O)[C@H]2[C@@H]1C(=O)NC[C@H](O)c1ccccc1)C(=O)OC	0.0841	0.564 (inactive)	0.0948	-0.0956	0.553	1.22	1.2	1.24	0.294	0.517
N#Cc1ccc(NN2C(C(O)c3ccc(Br)cc3)C=CC3C(=O)N(c4ccccc4)C(=O)C32)cc1 (stereo not given)	0.539	0.718 (inactive)	0.43	0.357	0.721	3.24	1.35	0.83	0.195	1.07
C=C(COC)/C(=C/C[C@H](OC(=O)c1ccncc1)c1ccc(CO)o1)c1cnc2ccccc2c1	-0.0377	0.99 (inactive)	0.0282	-0.123	0.915	1.04	1.12	1.27	0.766	1.08
C=C[C@@H](OC)[C@H](OC(=O)Nc1ccc(OC)cc1)c1ccc(O)c(F)c1	-0.715	0.656 (inactive)	-0.0581	-0.2	0.268	1.93	0.117	0.21	0.746	-0.728
CCCCCN1CC=CC23O[C@@H]4C=CCCOC(=O)C4[C@H]2C(=O)N(CCCCCCO)[C@@H]3C1=O (stereo not given in full)	-0.587	0.976 (inactive)	-0.252	-0.203	0.861	2.33	0.0488	0.0067	-0.856	-0.52
Cc1cc(C)c(C(O)C2C=CC3C(=O)N(c4ccccc4)C(=O)C3N2Nc2ccccc2F)c(C)c1 (stereo not given)	0.553	0.224 (inactive)	0.0602	0.0278	0.365	1.08	0.725	-0.186	0.0036	0.511
CC[C@@H]1C=C(C(=O)O)[C@H](c2ccc(C#N)cc2)N1S(=O)(=O)c1ccc(C)cc1	0.173	0.474 (inactive)	-0.0077	-0.046	0.838	3.03	1.44	1.09	-1.52	0.91
NC(=O)NCC#Cc1ccc2c(c1)[C@]1(C(=O)N2)[C@H](c2ccccc2OCCO)N2[C@H](c3ccccc3)[C@H](c3ccccc3)OC(=O)[C@H]2[C@@H]1C(=O)NC[C@H](O)c1ccccc1	0.63	-0.17 (inactive)	-0.143	-0.103	0.582	1.19	0.428	0.026	-0.501	0.68
CC(C)C(CO)N1C(=O)[C@@H]2C3C(=O)OCCC/C=C\[C@H]3OC23C=CCN(Cn2nnc4ccccc42)C(=O)[C@@H]13 (stereo not given in full)	-0.37	-0.0983 (inactive)	-0.256	-0.181	0.885	0.295	0.685	0.713	-0.81	-0.662
